# Unmarked numbers belong to inactive results.
# What was measured:
# Test in all cases: log2 ratio of Biotin-Ahx-Ub-VS probe labelling (fragment/DMSO); higher = less target engagement (more negative = stronger competition), active = hit call of the paper (q ≤ 0.05, log2 ratio ≤ -1)
# Conditions in all cases: compound concentration: 200 uM; treatment time: 3 h
# USP19 = molecular target: T1, USP19 (UniProt O94966)
# T1 sequence (whole entry): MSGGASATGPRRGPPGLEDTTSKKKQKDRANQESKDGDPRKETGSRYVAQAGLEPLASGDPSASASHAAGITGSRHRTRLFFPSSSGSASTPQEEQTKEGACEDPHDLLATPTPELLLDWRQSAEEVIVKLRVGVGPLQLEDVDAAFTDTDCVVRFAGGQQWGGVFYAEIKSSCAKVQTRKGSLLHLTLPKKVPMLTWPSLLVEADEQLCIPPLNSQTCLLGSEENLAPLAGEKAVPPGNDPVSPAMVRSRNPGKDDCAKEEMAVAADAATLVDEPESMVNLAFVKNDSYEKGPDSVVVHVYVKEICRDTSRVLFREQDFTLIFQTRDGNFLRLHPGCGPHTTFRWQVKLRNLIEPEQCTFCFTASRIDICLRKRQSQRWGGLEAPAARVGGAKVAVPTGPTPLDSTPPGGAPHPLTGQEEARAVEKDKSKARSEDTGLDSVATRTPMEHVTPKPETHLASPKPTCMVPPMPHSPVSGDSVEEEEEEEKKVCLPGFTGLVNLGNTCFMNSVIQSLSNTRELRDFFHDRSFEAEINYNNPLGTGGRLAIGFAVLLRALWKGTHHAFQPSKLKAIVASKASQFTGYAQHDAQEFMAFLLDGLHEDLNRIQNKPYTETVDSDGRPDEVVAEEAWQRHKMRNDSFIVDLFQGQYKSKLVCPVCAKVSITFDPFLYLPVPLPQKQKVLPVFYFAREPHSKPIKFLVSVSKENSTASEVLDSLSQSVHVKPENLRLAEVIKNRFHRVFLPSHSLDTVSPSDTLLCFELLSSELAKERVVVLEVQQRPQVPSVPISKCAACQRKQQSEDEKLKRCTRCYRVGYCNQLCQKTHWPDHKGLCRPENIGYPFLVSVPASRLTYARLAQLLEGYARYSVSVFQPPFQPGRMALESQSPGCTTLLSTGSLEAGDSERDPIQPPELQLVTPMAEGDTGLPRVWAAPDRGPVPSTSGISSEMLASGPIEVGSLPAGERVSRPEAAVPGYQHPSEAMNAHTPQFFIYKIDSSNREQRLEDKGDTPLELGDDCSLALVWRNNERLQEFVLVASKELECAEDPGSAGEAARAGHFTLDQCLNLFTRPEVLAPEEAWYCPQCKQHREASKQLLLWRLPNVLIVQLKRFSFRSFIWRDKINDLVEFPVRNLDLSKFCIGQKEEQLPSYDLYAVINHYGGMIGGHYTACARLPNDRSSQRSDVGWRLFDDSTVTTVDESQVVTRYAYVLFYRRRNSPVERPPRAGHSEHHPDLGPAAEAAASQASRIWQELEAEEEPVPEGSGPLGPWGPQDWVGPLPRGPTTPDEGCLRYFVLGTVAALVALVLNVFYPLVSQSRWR
# In short: (§1)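 Labelling with Biotin-Ahx-Ub-VS (0.5 µM final, 1 h) followed a 3 h triplicate treatment of HEK293T lysate (495 µg per sample, Tris/CHAPS/IGEPAL buffer with protease inhibitors) with fragment at 200 µM or vehicle. Labelled DUBs were NeutrAvidin-enriched, digested with LysC and trypsin, and run by diaPASEF LC-MS/MS. The values, average log2 fragment/vehicle ratios by unpaired t-test, come from global-median-normalised Spectronaut label-free quantities. Proteins with ≥2 unique peptides were used.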
# USP22 = molecular target: T2, USP22 (UniProt Q9UPT9)
# T2 sequence (whole entry): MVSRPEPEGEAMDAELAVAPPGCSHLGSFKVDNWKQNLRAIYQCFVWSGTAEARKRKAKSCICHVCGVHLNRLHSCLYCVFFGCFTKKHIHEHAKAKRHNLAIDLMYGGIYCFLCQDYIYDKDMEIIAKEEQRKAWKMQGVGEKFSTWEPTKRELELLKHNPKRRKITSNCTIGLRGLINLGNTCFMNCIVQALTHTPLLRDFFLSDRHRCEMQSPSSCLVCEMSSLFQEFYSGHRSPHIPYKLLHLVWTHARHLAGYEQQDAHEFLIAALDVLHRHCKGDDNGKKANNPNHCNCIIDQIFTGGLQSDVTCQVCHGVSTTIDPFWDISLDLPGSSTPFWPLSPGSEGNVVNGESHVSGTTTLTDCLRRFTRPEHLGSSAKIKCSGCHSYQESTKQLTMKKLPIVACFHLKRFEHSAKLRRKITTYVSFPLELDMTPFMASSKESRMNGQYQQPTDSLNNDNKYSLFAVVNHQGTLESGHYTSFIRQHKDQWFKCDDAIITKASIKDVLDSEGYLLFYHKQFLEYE
# In short: as §1
# USP24 = USP24 (UniProt Q9UPU5)
# USP24, sequence (Q9UPU5 whole entry): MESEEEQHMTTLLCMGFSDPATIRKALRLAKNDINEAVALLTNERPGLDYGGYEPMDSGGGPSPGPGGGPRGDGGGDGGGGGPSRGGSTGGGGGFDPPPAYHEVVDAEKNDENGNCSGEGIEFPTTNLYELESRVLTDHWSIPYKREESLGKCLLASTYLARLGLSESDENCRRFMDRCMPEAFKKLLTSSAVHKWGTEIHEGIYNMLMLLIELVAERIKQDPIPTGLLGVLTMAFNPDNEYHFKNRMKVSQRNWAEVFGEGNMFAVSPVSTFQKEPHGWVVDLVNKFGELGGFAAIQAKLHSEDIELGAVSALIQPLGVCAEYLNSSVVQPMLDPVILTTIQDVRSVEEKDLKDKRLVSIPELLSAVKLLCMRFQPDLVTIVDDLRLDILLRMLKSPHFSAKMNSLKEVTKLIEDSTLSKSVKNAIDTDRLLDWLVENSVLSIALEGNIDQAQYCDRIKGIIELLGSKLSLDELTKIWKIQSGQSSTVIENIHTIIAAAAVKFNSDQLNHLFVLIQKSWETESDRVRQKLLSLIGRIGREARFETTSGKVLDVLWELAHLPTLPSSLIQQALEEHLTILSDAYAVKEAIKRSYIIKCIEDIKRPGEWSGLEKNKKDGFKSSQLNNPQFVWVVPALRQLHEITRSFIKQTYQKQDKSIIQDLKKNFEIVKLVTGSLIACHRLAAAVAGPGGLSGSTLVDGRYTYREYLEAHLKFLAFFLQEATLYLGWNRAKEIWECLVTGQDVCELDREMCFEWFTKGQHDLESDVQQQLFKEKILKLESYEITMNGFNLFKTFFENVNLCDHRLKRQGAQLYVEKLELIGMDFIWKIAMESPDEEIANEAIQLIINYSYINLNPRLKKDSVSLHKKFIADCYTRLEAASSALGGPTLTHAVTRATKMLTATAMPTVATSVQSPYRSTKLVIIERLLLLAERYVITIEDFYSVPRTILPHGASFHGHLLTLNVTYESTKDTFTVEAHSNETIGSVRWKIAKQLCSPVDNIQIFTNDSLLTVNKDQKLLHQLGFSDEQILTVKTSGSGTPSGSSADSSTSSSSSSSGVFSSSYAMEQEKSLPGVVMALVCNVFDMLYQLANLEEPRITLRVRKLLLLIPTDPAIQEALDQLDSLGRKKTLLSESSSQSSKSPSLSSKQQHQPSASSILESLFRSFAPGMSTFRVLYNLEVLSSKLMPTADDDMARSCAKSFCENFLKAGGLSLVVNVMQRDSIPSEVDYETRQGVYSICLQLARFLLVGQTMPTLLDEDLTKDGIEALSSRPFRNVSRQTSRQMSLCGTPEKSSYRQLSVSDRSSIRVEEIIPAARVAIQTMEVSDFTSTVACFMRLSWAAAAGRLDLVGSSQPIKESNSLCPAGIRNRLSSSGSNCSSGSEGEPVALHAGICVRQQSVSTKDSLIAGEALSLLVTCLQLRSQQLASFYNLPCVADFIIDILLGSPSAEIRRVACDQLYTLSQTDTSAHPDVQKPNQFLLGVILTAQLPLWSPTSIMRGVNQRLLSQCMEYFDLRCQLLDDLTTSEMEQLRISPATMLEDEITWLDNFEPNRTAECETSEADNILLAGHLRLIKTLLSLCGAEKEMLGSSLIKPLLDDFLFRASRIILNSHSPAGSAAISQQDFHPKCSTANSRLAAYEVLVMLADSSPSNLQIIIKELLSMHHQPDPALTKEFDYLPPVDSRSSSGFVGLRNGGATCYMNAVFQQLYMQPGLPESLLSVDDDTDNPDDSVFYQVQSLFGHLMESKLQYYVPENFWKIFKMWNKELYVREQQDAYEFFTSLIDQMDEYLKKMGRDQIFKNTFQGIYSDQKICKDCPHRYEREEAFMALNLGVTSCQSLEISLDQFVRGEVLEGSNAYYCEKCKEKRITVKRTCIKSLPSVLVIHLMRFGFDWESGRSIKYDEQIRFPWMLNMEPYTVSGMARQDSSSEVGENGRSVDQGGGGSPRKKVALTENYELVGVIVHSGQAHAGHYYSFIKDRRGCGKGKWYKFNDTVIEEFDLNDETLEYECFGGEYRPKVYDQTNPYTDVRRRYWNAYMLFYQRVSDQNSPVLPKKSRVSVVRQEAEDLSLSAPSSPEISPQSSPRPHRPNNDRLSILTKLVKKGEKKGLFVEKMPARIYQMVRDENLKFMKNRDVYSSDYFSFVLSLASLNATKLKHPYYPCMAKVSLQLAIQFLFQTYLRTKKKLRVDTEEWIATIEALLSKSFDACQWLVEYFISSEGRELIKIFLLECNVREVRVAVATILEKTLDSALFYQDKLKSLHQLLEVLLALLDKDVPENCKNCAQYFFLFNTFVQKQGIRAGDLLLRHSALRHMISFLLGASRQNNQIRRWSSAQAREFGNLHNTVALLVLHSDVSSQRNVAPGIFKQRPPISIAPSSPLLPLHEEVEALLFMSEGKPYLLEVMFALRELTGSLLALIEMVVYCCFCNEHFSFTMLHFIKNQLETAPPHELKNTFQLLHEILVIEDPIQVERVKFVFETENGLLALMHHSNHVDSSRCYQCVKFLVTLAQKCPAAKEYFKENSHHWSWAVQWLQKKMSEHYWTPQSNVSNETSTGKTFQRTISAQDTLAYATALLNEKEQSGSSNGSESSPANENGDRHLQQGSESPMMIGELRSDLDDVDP
# In short: as §1
# USP25 = molecular target: T3, USP25 (UniProt Q9UHP3)
# T3 sequence (whole entry): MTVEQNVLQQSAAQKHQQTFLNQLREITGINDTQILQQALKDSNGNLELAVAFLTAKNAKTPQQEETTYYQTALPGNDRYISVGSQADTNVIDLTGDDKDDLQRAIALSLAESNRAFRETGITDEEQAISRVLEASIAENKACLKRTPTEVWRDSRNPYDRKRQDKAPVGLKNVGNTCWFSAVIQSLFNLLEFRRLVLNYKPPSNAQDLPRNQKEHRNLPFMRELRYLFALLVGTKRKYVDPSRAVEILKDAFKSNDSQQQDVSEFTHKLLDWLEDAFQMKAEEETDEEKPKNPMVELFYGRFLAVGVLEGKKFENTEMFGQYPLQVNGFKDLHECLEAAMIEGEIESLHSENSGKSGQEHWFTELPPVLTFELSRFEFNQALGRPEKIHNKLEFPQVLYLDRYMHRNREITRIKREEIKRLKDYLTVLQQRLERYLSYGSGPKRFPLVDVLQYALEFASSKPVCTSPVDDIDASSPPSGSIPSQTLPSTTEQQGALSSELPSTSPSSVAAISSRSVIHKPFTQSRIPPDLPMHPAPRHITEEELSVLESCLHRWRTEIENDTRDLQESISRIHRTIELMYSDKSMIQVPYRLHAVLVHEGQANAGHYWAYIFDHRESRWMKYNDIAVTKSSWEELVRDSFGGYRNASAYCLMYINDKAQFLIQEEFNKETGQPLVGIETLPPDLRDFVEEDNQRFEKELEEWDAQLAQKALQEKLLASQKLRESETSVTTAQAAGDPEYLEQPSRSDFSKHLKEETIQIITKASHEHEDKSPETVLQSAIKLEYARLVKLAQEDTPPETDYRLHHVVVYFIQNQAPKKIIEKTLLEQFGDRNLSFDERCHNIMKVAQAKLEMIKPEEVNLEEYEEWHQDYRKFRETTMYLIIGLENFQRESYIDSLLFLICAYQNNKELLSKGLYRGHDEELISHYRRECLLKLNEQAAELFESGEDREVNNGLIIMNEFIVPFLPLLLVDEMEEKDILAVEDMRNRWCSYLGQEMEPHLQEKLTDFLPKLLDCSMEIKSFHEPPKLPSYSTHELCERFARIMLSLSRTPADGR
# In short: as §1
# USP28 = molecular target: T4, USP28 (UniProt Q96RU2)
# T4 sequence (whole entry): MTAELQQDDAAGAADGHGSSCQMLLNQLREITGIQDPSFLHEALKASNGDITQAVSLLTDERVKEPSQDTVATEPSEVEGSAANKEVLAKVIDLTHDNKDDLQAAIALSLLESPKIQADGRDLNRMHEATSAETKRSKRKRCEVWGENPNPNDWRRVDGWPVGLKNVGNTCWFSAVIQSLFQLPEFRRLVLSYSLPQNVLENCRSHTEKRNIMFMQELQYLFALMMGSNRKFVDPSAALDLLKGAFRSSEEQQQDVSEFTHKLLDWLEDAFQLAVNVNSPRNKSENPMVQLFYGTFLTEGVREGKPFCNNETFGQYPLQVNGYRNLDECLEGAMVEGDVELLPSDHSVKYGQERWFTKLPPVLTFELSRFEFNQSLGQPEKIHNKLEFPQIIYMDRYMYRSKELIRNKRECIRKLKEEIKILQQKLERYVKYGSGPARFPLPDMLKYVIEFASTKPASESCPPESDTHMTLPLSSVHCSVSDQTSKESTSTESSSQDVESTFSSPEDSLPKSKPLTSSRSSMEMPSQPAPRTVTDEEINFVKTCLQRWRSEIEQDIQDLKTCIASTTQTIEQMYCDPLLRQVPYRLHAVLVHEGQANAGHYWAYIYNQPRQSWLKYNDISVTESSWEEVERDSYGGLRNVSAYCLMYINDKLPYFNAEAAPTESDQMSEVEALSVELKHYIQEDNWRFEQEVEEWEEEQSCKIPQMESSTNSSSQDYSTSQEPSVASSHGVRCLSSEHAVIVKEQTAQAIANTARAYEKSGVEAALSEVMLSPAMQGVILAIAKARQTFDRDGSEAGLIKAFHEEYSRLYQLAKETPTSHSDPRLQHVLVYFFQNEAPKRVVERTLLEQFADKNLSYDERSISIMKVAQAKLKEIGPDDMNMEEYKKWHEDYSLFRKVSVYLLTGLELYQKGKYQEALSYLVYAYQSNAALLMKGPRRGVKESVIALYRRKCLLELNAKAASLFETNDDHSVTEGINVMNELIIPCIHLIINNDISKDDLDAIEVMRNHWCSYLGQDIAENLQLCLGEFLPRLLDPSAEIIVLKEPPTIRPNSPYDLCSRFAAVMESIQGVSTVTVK
# In short: as §1
structure (smiles),measurement,setting,value
Cl.O=C(CCl)N1CCC(n2nc3ccccc3n2)CC1,log2 ratio of Biotin-Ahx-Ub-VS probe labelling,USP19,-0.666
same,log2 ratio of Biotin-Ahx-Ub-VS probe labelling,USP22,-0.472
same,log2 ratio of Biotin-Ahx-Ub-VS probe labelling,USP24,-1.08 (active)
same,log2 ratio of Biotin-Ahx-Ub-VS probe labelling,USP25,-0.61
same,log2 ratio of Biotin-Ahx-Ub-VS probe labelling,USP28,-0.611

# Reference: the supplement of paper PMC11732987, “Enantioselective OTUD7B fragment discovery through chemoproteomics screening and high-throughput optimisation” (Communications Chemistry, 2025)
